Among all 52,000 compounds or so, about 1,700 (3.3%) were called active. No stated cut-off is given here; in the data, active means survival mostly below about 52% (no sharp cut-off); inactive means mostly above about 56%. The list comes from a sample in which actives are over-represented; it also holds similar structures and randomly drawn compounds.

In the experiment the test system is Wild type. In words: growth inhibition of S. aureus wild type versus tarO mutant, primary screen, teichoic acid synthesis inhibitors, RN4220, OD600 (AID 463173). The following applies: S. aureus RN4220 wild type/DeltatarO growth, OD600, 18 h, active compounds read low, screened at 18.75 µg/mL (by protocol).
As for `COc1ccc(CCNC(=O)c2ccc3c(c2)N(Cc2cccc(C)c2)C(=O)c2ccccc2S3(=O)=O)cc1OC`, the survival is 101% (inactive).

For `COc1ccc(-c2cc(C(F)(F)F)nc(SCC(=O)N3CCCCC3)n2)cc1`, the survival is 97% (inactive).

As for `Cc1cccc(-c2noc(CN(C(=O)c3ccccc3Cl)C(C)C)n2)c1`, the survival was 86% (inactive).

As to `CCC(=O)Nc1ccc2c(c1)C(=O)OC2`, the survival is 110% (inactive).

On to `Cc1cccc(Cc2c(C)nc3nc(SCC(=O)NCc4ccccc4)nn3c2C)c1`, for which the survival is 71% (inactive).

For the compound `CCN(C(=O)c1sc2cc(OC)ccc2c1Cl)c1ccccc1`, the survival is -9% (active).

With `CC(C)COc1ccc(C(=O)Nc2cc3nn(-c4ccccc4)nc3cc2Cl)cc1`, the survival was 57% (inactive).

In the case of `Cc1ccc2cccc(NC(=O)C(C)Oc3ccc(Cl)cc3Cl)c2n1` (centres undefined), the survival is -9% (active).

`c1ccc2c(c1)ncn2CCn1cnc2ccccc21`: the survival is 104% (inactive).

As for `Cc1c(Cl)cccc1NC(=O)CCS(=O)(=O)c1ccc2c(c1)CC(C)N2C(=O)C1CC1` (centres undefined), the survival was 85% (inactive).

With `CC1Cc2cc(S(=O)(=O)CCC(=O)NCc3ccccc3Cl)ccc2N1C(=O)C1CC1` (centres undefined), the survival is 72% (inactive).

For the compound `COc1ccc(-c2nnn3c2nc(NCc2ccc(C)cc2)c2ccccc23)cc1`, the survival is 85% (inactive).

Regarding `CCN(CC)CCCNC(=O)c1ccc2c(c1)N(Cc1c(F)cccc1Cl)C(=O)c1ccccc1S2`, the survival was 139% (inactive).

For the compound `CC(=O)N1CCc2c(sc(NC(=O)CSc3ccccc3)c2-c2nc3ccccc3s2)C1`, the survival was 120% (inactive).

`COc1ccc(NC(=O)c2ccc(-c3cccc(Cl)c3C)o2)cc1`: the survival is 44% (inactive).

Turning to `CCOc1ccc(-n2c(SCc3ccc(C(=O)OC)o3)nc3c([nH]c4ccccc43)c2=O)cc1`, the survival was 82% (inactive).

`COc1ccc(CNC(=O)Cn2c(=O)oc3cc(S(=O)(=O)N4CCCC4)ccc32)cc1`: the survival is 91% (inactive).

As for `CCOc1ccc(-c2nnc(Nc3ccc(S(N)(=O)=O)cc3)c3ccccc23)cc1`, the survival is 88% (inactive).

As for `CCOc1cc(-c2nc(-c3ccc(-c4ccccc4)nc3OCC)no2)cc(OCC)c1OCC`, the survival was 60% (inactive).

Regarding `CCCCN(CCCC)C(=O)c1cc2c(=O)n3ccccc3nc2s1`, the survival is 61% (inactive).

`CCOc1ccc(NC(=O)C2CCCN(c3ccc(Sc4ccc(C)cc4)nn3)C2)cc1` (centres undefined): the survival was 16% (active).

Regarding `Cc1ccc2nc(-c3ccc(C)o3)c(Nc3ccc4c(c3)OCCO4)n2c1`, the survival was 19% (active).

As for `CCN(c1ccc(OC)cc1)S(=O)(=O)c1ccc2[nH]c(=O)ccc2c1`, the survival is 72% (inactive).

With `Cc1ccc(C(=O)N(c2ccc(C)cc2)S(=O)(=O)c2ccc(Cl)cc2)cc1`, the survival is 73% (inactive).

Consider `O=C(Nc1ccc(C(F)(F)F)cc1)C(Cc1ccccc1)n1cccc1` (centres undefined), for which the survival was -2% (active).

Take `COc1ccc(S(=O)(=O)Nc2cccc(-c3ccc(N4CCCCCC4)nn3)c2)cc1F`: the survival is 71% (inactive).

For `Cc1ccc2ccc3cc(C(=O)N4CCN(c5ccccc5F)CC4)nc3c2[nH]1`, the survival is 78% (inactive).

Turning to `Cc1ccc(Sc2c(C)nn(C(C)(C)C)c2OC(=O)C(C)(C)C)cc1`, the survival was -8% (active).

Regarding `O=C(CSc1nc2ncccc2o1)Nc1cccc(C(F)(F)F)c1`, the survival is -3% (active).

Regarding `N#Cc1ccccc1NC(=O)C(=O)NCCc1csc2nc(-c3cccc(F)c3)nn12`, the survival is 81% (inactive).

`COc1ccc(N2CC(NC(=O)c3ccc(OC(C)C)cc3)CC2=O)cc1` (centres undefined): the survival is -2% (active).

Take `Cc1ccc(CNC(=O)c2ccc3oc(=O)n(Cc4ccccc4)c3c2)cc1`: the survival was 57% (inactive).

`Cc1nc2sc(C(=O)NCc3ccc(Cl)cc3)c(NC(=O)c3ccccc3)c2c(C)c1C`: the survival is 86% (inactive).

Take `COc1ccc(Cn2c(SCc3ccc(C(=O)NCc4ccc(C)cc4)cc3)nc3cccnc32)cc1`: the survival is 85% (inactive).

`COc1ccc(Cn2c(CO)cnc2SCC(=O)NCc2ccco2)cc1`: the survival is -6% (active).

Consider `O=S(=O)(c1ccc2nc(N3CCN(c4cccc(Cl)c4)CC3)ccc2c1)N1CCCCC1`, for which the survival was 55% (inactive).

For `Cc1cc(C(=O)N2CCN(c3ccccc3)CC2)c2c(C)nn(-c3cccc(F)c3)c2n1`, the survival is 63% (inactive).

Consider `Cc1cccc(CCNC(=O)Cn2ncc3c(=O)oc4ccccc4c32)c1`, for which the survival was 76% (inactive).

Regarding `Cc1nc(-c2ccc(C)c(S(=O)(=O)N3CCC(C(=O)Nc4ccc(Cl)cc4)CC3)c2)no1`, the survival was 121% (inactive).

For the compound `CCOc1ccc(C(=O)Nc2cccc(C(=O)OCc3cc(=O)n4nc(C5CC5)sc4n3)c2)cc1`, the survival is 51% (inactive).

Regarding `CCCOc1cccc(C(=O)Nc2ccc(-c3nc4ccccc4s3)c(Cl)c2)c1`, the survival is 65% (inactive).

Consider `Cc1nc(C)c(C(=O)N/N=C/c2ccc(O)cc2O)cc1C(=O)N/N=C/c1ccc(O)cc1O`, for which the survival is 108% (inactive).

For the compound `CCc1nnc2c3ccccc3nc(N3CCN(c4cc(Cl)ccc4C)CC3)n12`, the survival is 126% (inactive).

Regarding `Cc1cc(C(=O)N2CCN(c3cccc(C)c3C)CC2)c2c(C)nn(-c3ccccc3)c2n1`, the survival was 121% (inactive).

Turning to `Cc1ccc(OCCn2cc(C(=O)C3CCCCC3)c3ccccc32)cc1`, the survival is 1% (active).

Regarding `COC(=O)c1cc(-c2ccc(C)cc2)c2c(=O)n(C)c(=O)n(C)c2n1`, the survival is 105% (inactive).

`Nc1ccc(S(=O)(=O)N2CCSC2C(=O)O)cc1` (centres undefined): the survival is 101% (inactive).

For the compound `CSc1nnc2n(-c3cccc(C)c3)c(=O)c3c4c(sc3n12)CCCC4`, the survival was 79% (inactive).

`Cc1ccc(N2CC(NC(=O)/C=C\c3ccc4c(c3)OCO4)CC2=O)cc1C` (centres undefined): the survival is 130% (inactive).

`COc1ccc(N2CCN(C(c3ccccc3)c3nnc(-c4ccccc4Cl)o3)CC2)cc1` (centres undefined): the survival was 22% (inactive).

On to `O=C1CN(C(=O)c2ccccc2C(F)(F)F)C(c2ccccc2)c2cc(F)ccc2N1` (centres undefined), for which the survival was 66% (inactive).

For `Cc1cc(C)c(NC(=O)Cn2c(=O)n(CCC(=O)N3CCc4ccccc4C3)c(=O)c3ccccc32)c(C)c1`, the survival is 83% (inactive).

Take `COc1cc(NC(=O)C(CC(C)C)NS(=O)(=O)c2ccc3c(c2)oc(=O)n3C)c(C(=O)O)cc1OC` (centres undefined): the survival was 124% (inactive).

As for `Cc1cccc2nc(-c3ccccn3)c(Nc3ccc(F)cc3)n12`, the survival is 4% (active).

For the compound `Cc1cccc(-c2noc(-c3ccc(N4CCCC4)c([N+](=O)[O-])c3)n2)c1`, the survival was 81% (inactive).

In the case of `COc1nnc(-c2ccc(N3CCCCC3)c(NC(=O)c3ccccc3Cl)c2)c2ccccc12`, the survival was -7% (active).

In the case of `COc1ccc(C)c2sc(N3CCN(C(=O)c4cccc(F)c4)CC3)nc12`, the survival is 133% (inactive).

As for `Cc1ccccc1N1CC(c2nc3ccccc3n2CCC2CCCCC2)CC1=O` (centres undefined), the survival is 12% (active).

With `NC(=O)C1CCN(C(=O)CSc2nc(O)cc(=O)[nH]2)CC1`, the survival is 97% (inactive).

Take `COc1ccc(C2C(=O)N(C3CCC(C)CC3)CC(=O)N2CCC2=CCCCC2)cc1OC` (centres undefined): the survival was -3% (active).

Regarding `Cc1ccc(CNC(=O)C(=O)NCC(c2ccco2)S(=O)(=O)c2cccs2)cc1` (centres undefined), the survival is 75% (inactive).

For `Nc1cc(=O)[nH]c2n[nH]c(=S)n12`, the survival is 111% (inactive).

In the case of `Cc1nc(SCc2cccc(Cl)c2)nc2c1CCCC2`, the survival is -8% (active).

For the compound `O=C(CSCc1ccccc1Cl)NCc1ccc(Cl)c(Cl)c1`, the survival is 148% (inactive).

For `Cc1ccc(Nc2ccc(N3CCN(C(=O)c4ccc([N+](=O)[O-])cc4Cl)CC3)nn2)cc1`, the survival is 129% (inactive).

Turning to `O=C(O)C1CCN(C(=O)c2ccc(-c3ccccc3)cc2)CC1`, the survival was 116% (inactive).

With `Cc1ccc(Cn2c(C(=O)O)c(CNC3CCCCCC3)c3ccc(C)cc32)cc1`, the survival was 74% (inactive).

`Cc1ccc(Cn2c(CNS(=O)(=O)c3ccc(Cl)s3)nc3cccnc32)cc1`: the survival was 136% (inactive).

For `Cc1cn2c(=O)cc(COc3ccccc3NC(=O)c3ccco3)nc2s1`, the survival is 83% (inactive).

Turning to `Cc1cc2nc(N(Cc3cccnc3)C(=O)c3ccc(Cl)s3)sc2cc1C`, the survival was 0% (active).

For `CCOC(=O)CSc1nc2ccc(NC(=O)c3ccc(Cl)cc3)cc2s1`, the survival was 90% (inactive).

With `CCC(Sc1nc2ccccc2c2nc(CCc3c(C)n[nH]c3C)nn12)C(=O)Nc1ccccc1F` (centres undefined), the survival was 91% (inactive).

For the compound `CCOC(=O)CSc1nc(-c2ccc(C)cc2C)cc(-c2ccccc2)c1C#N`, the survival was 63% (inactive).

For `Cc1nc2c(C(=O)NCc3ccccc3)c[nH]n2c(=O)c1Cc1ccccc1Cl`, the survival is 22% (inactive).

With `O=C(NCc1ccccc1)c1ccc2oc(=O)n(Cc3ccccc3)c2c1`, the survival is 71% (inactive).

For the compound `COc1ccc(C2=Nc3ccccc3N(CC(=O)Nc3cccc(C(C)=O)c3)C(=O)C2)cc1`, the survival is 136% (inactive).

On to `CCCSc1ncc(Cl)c(C(=O)N(Cc2ccccc2)c2ccc(OC)cc2)n1`, for which the survival was 80% (inactive).

With `Cc1ccc(CN2CCC(CNC(=O)Nc3ccc(C)c(C)c3)C2)cc1` (centres undefined), the survival was 94% (inactive).

Turning to `Cc1ccc2scc(N3CCN(c4ccccc4)CC3)c(=O)c2c1`, the survival was 74% (inactive).

For the compound `O=C(CC1N=C2c3ccccc3N=C(SCC(=O)Nc3ccc(F)cc3)N2C1=O)NCc1ccc2c(c1)OCO2` (centres undefined), the survival is 80% (inactive).

In the case of `COc1cc(OC)c(NC(=O)Cn2c(=O)nc(-c3ccccc3)c3ccccc32)cc1Cl`, the survival is 68% (inactive).

For `Cc1nc2sc(C(=O)Nc3ccc(F)cc3)c(N)c2c(-c2ccc(Br)cc2)c1C(=O)Nc1ccc(Cl)cc1`, the survival was 88% (inactive).

With `COc1ccccc1NC(=O)C(Cc1ccccc1)NS(=O)(=O)c1ccc2c(c1)CCN2C(C)=O` (centres undefined), the survival is 80% (inactive).

Take `CCc1ccccc1NC(=O)COC(=O)c1cn(CC)c2nc(C)ccc2c1=O`: the survival is 83% (inactive).

Consider `CCC(C)n1c(SCC(=O)Nc2ccccc2C(=O)OC)nc2ccsc2c1=O` (centres undefined), for which the survival was -1% (active).

For `Cc1ccc(CCNC(=O)c2nn(C)c3c2CSc2ccccc2-3)cc1`, the survival was 90% (inactive).

On to `COCCCN1C(=O)c2[nH]nc(-c3cc(C)ccc3O)c2C1c1ccc(F)cc1` (centres undefined), for which the survival is 92% (inactive).

With `Cc1cccc(Nc2nc(-c3ccccc3)c3cc(C)ccc3n2)c1`, the survival is 11% (active).

Consider `Cc1ccc(-n2ncc(C(=O)N3CCN(c4cccc(C)c4C)CC3)c2C2CCNCC2)c(C)c1`, for which the survival was 84% (inactive).

With `Cc1ccc(C)c(NC(=O)CCNS(=O)(=O)c2ccc3c(c2)CCCC(=O)N3)c1`, the survival was -6% (active).

As to `CCCN(C(=O)COc1cc(=O)n(CC)c2ccccc12)c1ccc(C(C)C)cc1`, the survival is -7% (active).

For the compound `CCOC(=O)c1ccccc1NC(=O)CCc1nc(-c2ccc(C)cc2)no1`, the survival was 27% (inactive).

For the compound `CCOC(=O)c1c(-c2ccccc2)csc1NC(=O)c1nc(S(=O)(=O)CC)ncc1Cl`, the survival was 2% (active).

Take `Cc1c(Cl)cccc1NC(=O)C(=O)NCCc1csc2nc(-c3ccccc3F)nn12`: the survival is 1% (active).

For the compound `Cc1ccc(CNC(=O)C(C(C)C)N2Cc3ccccc3C2=O)cc1` (centres undefined), the survival was 80% (inactive).

In the case of `Cc1ccccc1Cn1c(CCCNC(=O)C2CCCCC2)nc2ccccc21`, the survival was 101% (inactive).

As to `COc1ccc(-n2ccnc(NCc3ccccc3OC)c2=O)cc1`, the survival was 85% (inactive).

For the compound `COc1ccccc1-c1ccnc2c(-c3ccc(Br)cc3)c(C)nn12`, the survival was 77% (inactive).

Take `COc1ccc(NC(=O)c2sc3nc(C)c(C(=O)Nc4ccc(Cl)cc4)c(-c4ccc(Br)cc4)c3c2N)cc1`: the survival was 75% (inactive).

The values are drawn from PubChem BioAssay AID463173 (ICCB-Longwood Screening Facility, Harvard Medical School, 2010).
